Laboratory results reported in PubChem BioAssay (NCATS).
Records with an inconclusive call do not appear. The source made the active and inactive calls. Calls follow the shape of the dose curve; as a rule, active = well fitted inhibition curve with a large enough effect; inconclusive = small, poorly fitted or top-dose-only effect; inactive = no such curve, though single readings can be large or run the other way.

assay: qHTS assay to identify inhibitors of the type 1 interferon - major histocompatibility complex class I in skeletal muscle: Counter screen cell viability and HiBit confirmation (AID 1347412); settings: iHSKM muscle cells + IFN-b, HiBiT or CellTiter-Glo, 24 h; HiBiT; also: nearly all actives have a fitted effect of over 60% in size
From the text: Assay Submitter (PI): Travis B. Kinder Ph.D. & James Inglese Ph.D. Assay Development and Screening Technology Laboratory (ADST) National Center for Advancing Translational Sciences (NCATS), Rockville, MD National Institute of Health (NIH), Bethesda, Maryland Idiopathic inflammatory myopathies, collectively referred to as myositis, are a group of rare autoimmune diseases characterized by skeletal muscle inflammation, weakness, and usually accompanied by systemic pathologies of the skin, lungs, or vasculature. Current immunosuppressive therapies and glucocorticoids are often not curative and are accompanied by harsh side effects, especially in children with juvenile myositis. We initiated a drug repurposing and development program to identify more targeted, less toxic therapeutics to treat myositis. Although its cause is not known, muscle from a subset of patients have an abundance of the inflammatory type 1 interferon (IFN) and a down-stream product major histocompatibility complex class I (MHC class I), which are both thought to contribute to damage and weakness. We conducted quantitative high throughput screening on 6,576 compounds (4,679 unique) through a series of cell-based assays to identify those that inhibit the IFN-stimulated expression of MHC class I in muscle precursor cells (myoblasts). The compound identification and evaluation strategy utilized a primary screen with reporter-tagged MHC class I in genome-engineered myoblasts, ATP content counter screen for viability, HLA-ABC immunofluorescence secondary screen, and HLA-B RT-qPCR tertiary screen. The primary screen utilized CRISPR/Cas9 genome-engineering of immortalized human myoblasts, C25cl48, where a pro-luminescent reporter HiBit was fused to the C-terminus of endogenous MHC class I allele HLA-B*08:01 (HLA-B HiBit myoblasts). HiBit is an 11 amino acid fragment of NanoLuc luminescent reporter (Promega Corporation), and when complexed to the larger LgBit fragment, the reconstituted enzyme produces light in the presence of furimazine substrate (Schwinn et al., 2018). Briefly, HLA-B HiBit myoblasts were plated into 1536-well plates, treated with 4.0 ng/ml human IFN-beta and 650 inhibitory compounds identified from primary screening in a 12-point, 1:3 titration with a high final concentration of 46 uM. Compounds were pinned into duplicate plates, with one for HiBit confirmation and one for ATP content viability assay. After 24 hrs of treatment, cells were assayed by either Nano-Glo HiBiT Lytic Detection System (Promega) or CellTiter Glo (Promega), and luminescence measured by a ViewLux 1430 Ultra HTS (Perkin Elmer). References: Schwinn MK, Machleidt T, Zimmerman K, Eggers CT, Dixon AS, Hurst R, Hall MP, Encell LP, Binkowski BF, Wood K V. 2018. CRISPR-Mediated Tagging of Endogenous Proteins with a Luminescent Peptide. ACS Chem Biol 13:467-474. doi:10.1021/acschembio.7b00549
PROTOCOL TABLE (as described by Inglese et al., 2007) SEQUENCE No. (e.g., 1, 2, 3, etc.); […] (e.g., Cells, Incubation, Reagent, etc.); VALUE; DESCRIPTION 1a; Cells; 5 uL; Use a Multidrop Combi (Thermo Scientific) to seed 300 cells/well into 16 Greiner 1536 well white/solid bottom, high base, TC plates in 5 ul/well of iHSKM growth medium (GM) without dexamethasone into columns 1+2. Add metal lids with gas-exchange holes 1b; Cells; 5 uL; Use a Multidrop Combi (Thermo Scientific) to seed 300 cells/well into 16 Greiner 1536 well white/solid bottom, high base, TC plates in 5 ul/well of iHSKM GM without dexamethasone + 4 ng/ml IFN-b into columns 3 - 48. Add metal lids with gas-exchange holes 2; Incubate; 1 hr; Incubate at 37 C, 5% CO2, 95% RH 3; Compounds; 23 nl; Use Pin Tool (Wako) to transfer DMSO control, 92 uM final digitonin cytotoxic control, ruxolitinib IFN-b inhibitor control [High Concentration = 80 uM final, 16-pt, 1:2 in duplicate], and library compounds in DMSO. […]
% is scaled to controls: 0 for no effect and ±100 for the full control effect; potency is read from the fitted curve at half-maximal effect.

| SMILES | Potency |
| --- | --- |
| C=CC(=O)Nc1cccc(Oc2nc(Nc3ccc(N4CCN(C)CC4)cc3)ncc2Cl)c1 | 22.2 µM (active) |
| CN(C)Cc1c(C(=O)NCCOc2ccc(C(=O)NO)cc2)oc2ccccc12 | 0.787 µM (active) |
| Nc1ncnc2c1c(-c1cccc(OCc3ccccc3)c1)cn2C1CC(CN2CCCC2)C1 (stereo not given) | 22.2 µM (active) |
| CNC(=O)c1cc(Oc2ccc(NC(=O)Nc3cc(C(C)(C)C)nn3-c3ccc4ncccc4c3)c(F)c2)ccn1 | 3.94 µM (active) |
| CN(c1ncccc1CNc1nc(Nc2ccc3c(c2)CC(=O)N3)ncc1C(F)(F)F)S(C)(=O)=O | 4.97 µM (active) |
| CC(C)c1ccc(Cn2ccc3c4c(N)nc(NC5CC5)nc4ccc32)cc1 | 17.6 µM (active) |
| COc1cccc2c(NCc3ccccc3)nc(-n3c(N)nc4ccccc43)nc12 | 12.5 µM (active) |
| CC(C)c1cnn2c(NCc3ccccc3)cc(N[C@@H](CO)[C@H](O)CO)nc12 | 0.157 µM (active) |
| CC[C@H](CO)Nc1nc(NCc2ccccc2)c2ncn(C(C)C)c2n1 | 17.6 µM (active) |
| CC[C@@H]1C(=O)N(C)c2cnc(Nc3ccc(C(=O)NC4CCC(N5CCN(CC6CC6)CC5)CC4)cc3OC)nc2N1C(C)C (stereo not given in full) | 6.25 µM (active) |
| O=C(NC1CCNCC1)c1[nH]ncc1NC(=O)c1c(Cl)cccc1Cl | 0.442 µM (active) |
| CC(C)[C@H](C(=O)Nc1ccc(C(=O)NO)cc1)c1ccccc1 | 1.11 µM (active) |
| CN1CCN(c2cc(C(=O)Nc3ccc4c(c3)-c3c(c(C(N)=O)nn3-c3ccc(F)cc3)CC4)c(Cl)cn2)CC1 | 22.2 µM (active) |
| COCCn1c2c([n+](Cc3cnccn3)c1C)C(=O)c1ccccc1C2=O | 1.98 µM (active) |
| COc1cccc2nc(-c3cccs3)nc(NN3C(=O)C=C(C)C3=O)c12 | 2.79 µM (active) |
| CC(C)c1nn(-c2c(Cl)cccc2Cl)c2nc(Cc3ccc(OCCO)cc3)[nH]c(=O)c12 | 0.0352 µM (active) |
| CC(C)(C)c1cnc(CSc2cnc(NC(=O)C3CCNCC3)s2)o1 | 0.351 µM (active) |

same assay, conditions: iHSKM muscle cells + IFN-b, HiBiT or CellTiter-Glo, 24 h; HiBiT; at 45.9 µM (top of the series)

| SMILES | activity change, negative = inhibition |
| --- | --- |
| NC(=O)c1c(OCc2c(F)cc(Br)cc2F)nsc1NC(=O)NCCCCN1CCCC1 | -22.6% (inactive) |
| c1ccc2c(CCNc3ccc(Nc4ccncc4)cc3)c[nH]c2c1 | 19.8% (inactive) |

same assay, conditions: iHSKM muscle cells + IFN-b, HiBiT or CellTiter-Glo, 24 h; Viability

| SMILES | Potency |
| --- | --- |
| CC(C)c1ccc(Cn2ccc3c4c(N)nc(NC5CC5)nc4ccc32)cc1 | 27.9 µM (active) |
| COc1cccc2c(NCc3ccccc3)nc(-n3c(N)nc4ccccc43)nc12 | 17.6 µM (active) |
| CN1CCN(c2cc(C(=O)Nc3ccc4c(c3)-c3c(c(C(N)=O)nn3-c3ccc(F)cc3)CC4)c(Cl)cn2)CC1 | 27.9 µM (active) |
| COCCn1c2c([n+](Cc3cnccn3)c1C)C(=O)c1ccccc1C2=O | 2.49 µM (active) |

same assay, conditions: iHSKM muscle cells + IFN-b, HiBiT or CellTiter-Glo, 24 h; Viability; at 45.9 µM (top of the series)

| SMILES | activity change, negative = inhibition |
| --- | --- |
| COc1cc2c(cc1-c1c(C)noc1C)ncc1[nH]c(=O)n([C@H](C)c3ccccn3)c12 | 1.25% (inactive) |
| CN(C)Cc1c(C(=O)NCCOc2ccc(C(=O)NO)cc2)oc2ccccc12 | -5.27% (inactive) |
| Cc1cc(C(=O)N2CCN(c3cccc(Cl)c3)CC2)n(-c2ccccc2)n1 | -19.8% (inactive) |
| CNC(=O)c1cc(Oc2ccc(NC(=O)Nc3cc(C(C)(C)C)nn3-c3ccc4ncccc4c3)c(F)c2)ccn1 | 26.8% (inactive) |
| CN(c1ncccc1CNc1nc(Nc2ccc3c(c2)CC(=O)N3)ncc1C(F)(F)F)S(C)(=O)=O | 13.6% (inactive) |
| COc1cc(C(=O)N2CCC(N3CCN(C)CC3)CC2)ccc1Nc1ncc2c(n1)N(C)c1ccccc1C(=O)N2C | -1.11% (inactive) |
| CC(C)c1cnn2c(NCc3ccccc3)cc(N[C@@H](CO)[C@H](O)CO)nc12 | 18.9% (inactive) |
| CC[C@H](CO)Nc1nc(NCc2ccccc2)c2ncn(C(C)C)c2n1 | -8.22% (inactive) |
| O=C(NC1CCNCC1)c1[nH]ncc1NC(=O)c1c(Cl)cccc1Cl | 4.1% (inactive) |
| CC(C)[C@H](C(=O)Nc1ccc(C(=O)NO)cc1)c1ccccc1 | -7.44% (inactive) |
| COC(=O)Nc1nc2ccc(C(=O)c3ccc(F)cc3)cc2[nH]1 | -28.8% (inactive) |
| COc1cccc2nc(-c3cccs3)nc(NN3C(=O)C=C(C)C3=O)c12 | 41.4% (inactive) |
| CC1(O)CC(c2nc(-c3ccc4ccc(-c5ccccc5)nc4c3)c3c(N)nccn23)C1 (stereo not given) | -13.8% (inactive) |
| CC(C)c1nn(-c2c(Cl)cccc2Cl)c2nc(Cc3ccc(OCCO)cc3)[nH]c(=O)c12 | 27.7% (inactive) |
| CC(C)(C)c1cnc(CSc2cnc(NC(=O)C3CCNCC3)s2)o1 | 9.32% (inactive) |
| Nc1nccc(Oc2ccc(NC(=O)c3c[nH]cc(-c4ccc(F)cc4)c3=O)cc2F)c1Cl | 1.85% (inactive) |
| c1ccc2c(CCNc3ccc(Nc4ccncc4)cc3)c[nH]c2c1 | -28.3% (inactive) |
